Results published in PubChem BioAssay (EPA / NIEHS).
Results filed as inconclusive are left out. Calls of active or inactive are those of the source. How the source made its calls, unless noted: active means hit-call score of the fitted dose curve at least 0.9, where 1 is the maximum; inactive means score below 0.9.

Legend:
[1] = target: Ratio of Nucleoli Translocation and Cytoplasm, AR (gene 367) (UniProt P10275); experiment: UPITT_HCI_U2OS_AR_TIF2_Nucleoli_Cytoplasm_Ratio_Agonist: University of Pittsburgh U2OS Androgen Receptor-Transcriptional Intermediary Factor 2 (AR-TIF2) Agonism High Content Imaging Assay for Ratio of Nucleoli Translocation and Cytoplasm (AID 2284000; active means hit-call score of the fitted dose curve at least 0.9, where 1 is the maximum;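 further: hits raise the red nucleolar to cytoplasm ratio above vehicle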)
In short: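 Primary screen at 20 uM final (0.2% DMSO), then triplicate confirmation and dose-response from 0.195 to 50 uM final (0.5% DMSO). Cells: U2OS with AR-RFP and TIF2-GFP. Endpoint is the nucleoli/cytoplasm red-fluorescence ratio, gain-of-signal vs DMSO.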

[2] = CCTE_Simmons_MITO_basal_resp_rate: CCTE's HepG2 Seahorse XF Respirometric Screening Assay at Basal Respiratory State, Simmons Lab (AID 2284001); details: actives raise or lower the signal
In short: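 Readout is oxygen consumption rate after test compound injection, measured by Seahorse XF in HepG2 cells. Seven concentrations from 125 nM up to 100 uM final are tested, and activity in either direction is fitted against DMSO.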

[3] = CCTE_Simmons_MITO_max_resp_rate: CCTE's HepG2 Seahorse XF Respirometric Screening Assay at Maximal Respiratory State [uncoupled], Simmons Lab (AID 2284002); details: actives raise or lower the signal
In short: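 HepG2 oxygen consumption was read on a Seahorse XF96 after FCCP uncoupler injection, following test compound injection; 7 concentrations, 125 nM–100 uM final, three biological replicates. Bidirectional fitting against DMSO vehicle baseline.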

[4] = CCTE_Simmons_MITO_inhib_resp_rate: CCTE's HepG2 Seahorse XF Respirometric Screening Assay at Inhibited Respiratory State [full ETC block], Simmons Lab (AID 2284006); details: actives raise or lower the signal
In short: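 OCR read-out in the inhibited phase following rotenone/antimycin A, after compound and FCCP injections, in HepG2 cells. Seven concentrations (125 nM to 100 uM final), three biological replicates, 6-min cycles over 72 min; DMSO baseline.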

[5] = CCTE_Harrill_HTTr_Viability_MCF7: CCTE's 6-hour Cell Viability Assessment for the High-Throughput Transcriptomics (HTTr) Platform, in MCF-7 cells cultured in DMEM + 10% fetal bovine serum, Harrill Lab (AID 2284010)
In short: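 PI exclusion, high-content imaging; 8-pt dilution series, 6 h exposure; bidirectional fit vs DMSO (neg. ctrl/baseline); gain of signal = loss of membrane integrity.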

[6] = CCTE_Harrill_HTTr_CellCount_MCF7: CCTE's Cell Proliferation Assessment for the High-Throughput Transcriptomics (HTTr) Platform, Harrill Lab (AID 2284012; active means hit-call score of the fitted dose curve at least 0.9, where 1 is the maximum;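 further: count of Hoechst-stained nuclei per well by high-content imaging in MCF-7 cells; cells exposed to compound for six hours; intended direction is loss of nuclei count meaning fewer cells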)
In short: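 Readout: Hoechst nuclear count by high-content imaging. MCF-7, 8-point dilution series, 6 h exposure. Bidirectional fit vs DMSO baseline.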

[7] = CCTE_Shafer_MEA_acute_spike_number: CCTE's Neural Acute Assay for Total Number of Spikes, Shafer Lab (AID 2284008);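 on AC50: curve fitted for decrease in spike count so AC50 reflects inhibitors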
In short: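 Primary rat cortical neurons on 16-electrode MEA wells; on DIV 13 or 15, 40-min baseline then 40-min recording with compound (0.03-40 uM) at 37 C. Spikes detected at 8x rms noise; percent change versus baseline, DMSO as negative control.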

[8] = CCTE_Shafer_MEA_acute_firing_rate_mean: CCTE's Neural Acute Assay for Mean Firing Rate, Shafer Lab (AID 2284009);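 further: analyzed for loss of signal so actives lower firing rate relative to DMSO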
In short: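 Spontaneous spiking of primary rat cortical networks, DIV 13/15, 37 C. Compound 0.03-40 uM, n ≥3 wells; 40 min baseline vs 40 min treated. Endpoint fitted in loss-of-signal direction against DMSO.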

[9] = CCTE_Harrill_HTTr_Apoptosis_MCF7: CCTE's 6-hour Apoptosis Assessment for the High-Throughput Transcriptomics (HTTr) Platform, in MCF-7 cells cultured in DMEM + 10% fetal bovine serum, Harrill Lab (AID 2284011)
In short: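 MCF-7 cells in DMEM + 10% fetal bovine serum were exposed to chemicals for 6 hours over an eight-point dilution series. Caspase-3/7 activation was imaged by high content imaging with CellEvent Caspase 3/7 Green; bidirectional fitting used DMSO as baseline.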

[10] = CCTE_Shafer_MEA_acute_burst_number: CCTE's Neural Acute Assay for Single-Electrode Bursts, Shafer Lab (AID 2284013)
In short: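 Burst totals were derived with adaptive spike detection (8x rms threshold) on filtered signals from rat cortical cultures; change relative to pre-treatment baseline after 40-min compound exposure (0.03-40 uM) was fitted in the negative direction against DMSO.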

[11] = CCTE_Shafer_MEA_acute_burst_duration_mean: CCTE's Neural Acute Assay for Mean Burst Duration, Shafer Lab (AID 2284014);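 further: hits are decreases in mean burst duration relative to DMSO controls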
In short: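 Acute exposure of mature rat cortical networks (DIV 13 or 15) grown on microelectrode arrays to 0.03-40 uM compound. Mean burst duration compared with the 40-min pre-dose baseline over a 40-min post-dose recording at 37 C.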

[12] = CCTE_Shafer_MEA_acute_per_burst_spike_number_mean: CCTE's Neural Acute Assay for Average Number of Spikes Per Burst, Shafer Lab (AID 2284015);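 further: hits are decreases in mean spikes per burst versus baseline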
In short: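 Read-out: percent change in mean spikes per burst, each well's post-exposure 40-min recording versus its own 40-min baseline. Rat cortical cultures, DIV 13 or 15, compounds 0.03-40 uM; DMSO is negative control, loss-of-signal fitting.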

[13] = CCTE_Shafer_MEA_acute_interburst_interval_mean: CCTE's Neural Acute Assay for Mean Interburst Interval, Shafer Lab (AID 2284016);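 further: percent change of mean interburst interval versus each well's own pre-dose baseline; curves fitted for decrease in interburst interval relative to DMSO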
In short: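 Rat cortical cultures, DIV 13/15; 20 min equilibration, 40 min baseline, compound 0.03-40 uM, 40 min re-recording, 37 C. Spikes detected at 8x rms noise (300-5000 Hz band-pass). Endpoint: % change in interburst interval, fitted in loss direction vs DMSO.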

[14] = CCTE_Shafer_MEA_acute_burst_percentage_mean: CCTE's Neural Acute Assay for Percentage of Spikes in a Burst, Shafer Lab (AID 2284017);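 on AC50: curve fitted for loss of signal so potency reflects decreased burst percentage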
In short: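 Rat cortical cultures, DIV 13/15, 37 C. Spikes detected at 8x rms noise (300-5000 Hz band-pass). Burst spikes/total spikes averaged across electrodes per well; % change post- vs pre-treatment (40 min each), loss-of-signal fit vs DMSO.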

[15] = CCTE_Shafer_MEA_acute_burst_percentage_std: CCTE's Neural Acute Assay for Standard Deviation of Burst Percentage, Shafer Lab (AID 2284018);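 further: fitted in the negative direction so actives lower burst percentage SD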
In short: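 Primary rat cortical neurons on 16-electrode MEA wells were recorded 40 min at baseline (DIV 13 or 15), then 40 min after compound (0.03-40 uM), at 37 C. Well value is SD across electrodes of spikes-in-bursts/total spikes; endpoint is percent change, DMSO-referenced.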

[16] = CCTE_Shafer_MEA_acute_per_network_burst_spike_number_mean: CCTE's Neural Acute Assay for Average Number of Spikes in a Network Burst, Shafer Lab (AID 2284019);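 on AC50: curve fitted for loss of signal so actives reduce spikes per network burst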
In short: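 Acute exposure of rat primary cortical networks (DIV 13/15) on MEAs; adaptive spike detection at 8x rms noise, 37 C. Percent change in spikes per network burst after 40 min with compound (0.03-40 uM), negative direction vs DMSO.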

[17] = CCTE_Shafer_MEA_acute_per_network_burst_spike_number_std: CCTE's Neural Acute Assay for Standard Deviation of Number of Spikes in a Network Burst, Shafer Lab (AID 2284020);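 further: fitted for decrease in spike-number SD versus DMSO so actives lower it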
In short: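 Acute MEA exposure, rat cortical neurons, 0.03-40 uM. Per-well % change versus own baseline; DMSO as negative control.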

[18] = CCTE_Shafer_MEA_acute_per_network_burst_electrodes_number_mean: CCTE's Neural Acute Assay for Mean Number of Electrodes in a Network Burst, Shafer Lab (AID 2284021);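 further: curves fitted for decreases only so hits reduce electrodes per burst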
In short: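 Rat primary cortical neurons on 16-electrode MEA wells were recorded 40 min at baseline on DIV 13 or 15, then 40 min after compound (0.03-40 uM), at 37 C. Value is percent change per well, fitted in loss direction versus DMSO.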

[19] = CCTE_Shafer_MEA_acute_cross_correlation_area: CCTE's Neural Acute Assay for Area of Cross Correlation, Shafer Lab (AID 2284024);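 further: area under pooled inter-electrode spike cross-correlation near zero lag as percent change from own baseline; curves fitted for loss of cross-correlation area so actives lower synchrony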
In short: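 Primary rat cortical neurons on 48-well MEA plates (16 electrodes/well) were recorded 40 min at baseline on DIV 13 or 15, then 40 min with compound (0.03-40 uM) at 37 C; cross-correlation area expressed as percent change from baseline.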

[20] = CCTE_Simmons_MITO_viability: CellTiter-Glo Viability Assessment for CCTE's HepG2 Seahorse XF Respirometric Screening Assay [post-hoc], Simmons Lab (AID 2284007; active means hit-call score of the fitted dose curve at least 0.9, where 1 is the maximum)
In short: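 Luciferase-coupled ATP luminescence, single endpoint. HepG2, post-respirometry. Compound 125 nM–100 uM final, 7 conc., 90 min. n=3 biological, technical singles. DMSO vehicle/baseline; dichlone 10 nM–100 uM, 8 conc., as positive control.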

Measured: AC50

Sequence of Ratio of Nucleoli Translocation and Cytoplasm, AR (gene 367) (P10275 whole entry, looked up): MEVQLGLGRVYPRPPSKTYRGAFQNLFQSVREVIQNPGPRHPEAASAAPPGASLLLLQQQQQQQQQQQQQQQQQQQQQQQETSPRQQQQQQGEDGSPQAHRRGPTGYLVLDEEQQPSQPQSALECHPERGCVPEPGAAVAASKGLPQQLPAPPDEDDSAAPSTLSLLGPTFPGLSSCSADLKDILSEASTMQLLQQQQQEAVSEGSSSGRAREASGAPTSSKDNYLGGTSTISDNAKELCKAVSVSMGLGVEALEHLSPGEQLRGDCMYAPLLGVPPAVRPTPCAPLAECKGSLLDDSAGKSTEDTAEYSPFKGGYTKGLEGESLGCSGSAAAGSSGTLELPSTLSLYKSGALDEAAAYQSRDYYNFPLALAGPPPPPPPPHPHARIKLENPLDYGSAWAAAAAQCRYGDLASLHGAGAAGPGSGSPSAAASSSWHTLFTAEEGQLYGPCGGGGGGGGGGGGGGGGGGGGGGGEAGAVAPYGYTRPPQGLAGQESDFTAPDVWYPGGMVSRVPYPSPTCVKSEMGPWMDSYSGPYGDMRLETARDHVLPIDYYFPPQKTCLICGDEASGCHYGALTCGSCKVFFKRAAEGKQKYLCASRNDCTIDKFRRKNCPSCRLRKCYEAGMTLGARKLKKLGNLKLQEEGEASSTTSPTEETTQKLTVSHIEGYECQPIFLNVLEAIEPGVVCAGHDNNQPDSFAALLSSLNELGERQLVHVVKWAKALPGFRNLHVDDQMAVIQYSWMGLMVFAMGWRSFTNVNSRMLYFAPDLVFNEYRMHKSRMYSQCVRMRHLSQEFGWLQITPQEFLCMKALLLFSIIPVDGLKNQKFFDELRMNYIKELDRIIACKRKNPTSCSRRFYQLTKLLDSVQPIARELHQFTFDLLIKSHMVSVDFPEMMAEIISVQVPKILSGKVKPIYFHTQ

C[C@]12C=CC3=C4CCC(=O)C=C4CC[C@H]3[C@@H]1CC[C@@H]2O
inactive: [2] | [3] | [4] | [5] | [6]
active: [1] 0.00266 µM

O=C(Oc1ccc(Br)cc1)N1CCN2CCC1CC2
active: [16] 20 µM
inactive: [7] | [8] | [5] | [9] | [10] | [11] | [12] | [13] | [14] | [15] | [17] | [18] | [19]

CC(C)N(Cc1ccccc1)C(=O)C(C)(C)C
active: [2] 35.6 µM
inactive: [1] | [3] | [4] | [20] | [5]

CCN(CC)N=O
inactive: [7] | [8] | [5] | [9] | [10] | [11] | [12] | [13] | [14] | [15] | [16] | [17] | [18] | [19]

ClCCOCCCl
inactive: [7] | [8] | [5] | [9] | [10] | [11] | [12] | [13] | [14] | [15] | [16] | [17] | [18] | [19]

Nc1ccc(N=Nc2ccccc2)cc1
inactive: [2] | [3] | [4] | [20] | [5]

CC(C)COC(=O)c1ccccc1C(=O)OCC(C)C
inactive: [4] | [20] | [5] | [9] | [10] | [13] | [15] | [18] | [19]
active: [2] 56.3 µM | [3] 50 µM | [7] 7.13 µM | [8] 7.16 µM | [11] 20 µM | [12] 6.45 µM | [14] 9.02 µM | [16] 6.67 µM | [17] 8.5 µM

COC(=O)c1ccccc1N
inactive: [5] | [6]

Cc1ccc(N=C=O)cc1N=C=O
inactive: [5] | [9]

Clc1ccccc1Cl
inactive: [5] | [9]

c1ccc2c(c1)-c1cccc3cccc-2c13
inactive: [5]

OCCCl
inactive: [5]

CN(C)[C@@H]1C(=O)C(C(N)=O)=C(O)[C@@]2(O)C(=O)C3=C(O)c4c(O)cccc4[C@@](C)(O)[C@H]3C[C@@H]12
inactive: [5]

CN(C)c1ccccc1
inactive: [5] | [9]

CN(C)c1ccc(C(=O)c2ccc(N(C)C)cc2)cc1
inactive: [5] | [9]

Oc1ccc2ccc3cccc4ccc1c2c34
inactive: [5]

Nc1ccc(Oc2ccc(N)cc2)cc1
inactive: [5] | [9]

O=Cc1ccco1
inactive: [7] | [8] | [11] | [12] | [13] | [14] | [15] | [16] | [17] | [18] | [19]

Cc1ccc([N+](=O)[O-])cc1
inactive: [5] | [9]

Nc1cc(Cl)cc(C(=O)O)c1Cl
inactive: [5]

CCCCCCCCOC(=O)c1ccc(C(=O)OCCCCCCCC)c(C(=O)OCCCCCCCC)c1
inactive: [5]

CCOc1cccc(C2(N3CCN(c4ccccc4)CC3)CCC(C)CC2)c1 (configuration not stated)
inactive: [5] | [9]

CS(=O)(=O)NC(=O)c1cc(Oc2ccc(C(F)(F)F)cc2Cl)ccc1[N+](=O)[O-]
inactive: [5]

[O-][Cl+]O
inactive: [5]

C=CCc1ccc2c(c1)OCO2
inactive: [5]

CNC(=O)Oc1cccc2c1OC(C)(C)C2
inactive: [5]

N#CC(Br)(Br)C(N)=O
inactive: [5]

Nc1ccc(Cc2ccc(N)cc2)cc1
inactive: [5] | [9]

CC(C)(C)OOC(C)(C)CCC(C)(C)OOC(C)(C)C
inactive: [5] | [9]

Cc1cccc(N)c1N
inactive: [5] | [9]

c1ccc2c(c1)oc1ccccc12
inactive: [5]

C1=Cc2cccc3cccc1c23
inactive: [5]

Cn1cc(-c2ccccc2)c(=O)c(-c2cccc(C(F)(F)F)c2)c1
inactive: [5] | [9]

OCCOCCO
inactive: [5]

CC(O)CCO (configuration not stated)
inactive: [5]

c1ccc(C2CO2)cc1 (configuration not stated)
inactive: [5]

ClC1=C(Cl)C2(Cl)C3C(Cl)C=CC3C1(Cl)C2(Cl)Cl (configuration not stated)
inactive: [5] | [11] | [13] | [17]
active: [7] 7.52 µM | [8] 7.53 µM | [10] 20 µM | [12] 4.15 µM | [14] 0.72 µM | [15] 20 µM | [16] 4.22 µM | [18] 4.31 µM | [19] 4.37 µM

Cc1ccc(N)cc1
inactive: [5] | [9]

CCCCCCCCCCCCCN1CC(C)OC(C)C1 (configuration not stated)
inactive: [5] | [9]

O=C(O)C1C2CCC(O2)C1C(=O)O (configuration not stated)
inactive: [5]

CN(C)C(=O)Nc1ccc(Cl)cc1
inactive: [5]

COP(=S)(OC)SCN1C(=O)c2ccccc2C1=O
inactive: [5] | [9] | [6]

O=C1CCCO1
inactive: [5]

Clc1ccc(Cl)c(Cl)c1
inactive: [5] | [9]

CCC12COCN1COC2
inactive: [5] | [9]

Brc1ccc(Oc2ccccc2)cc1
inactive: [5] | [9]
